# This is a sample that favours compounds with a hit; in the whole collection about 9.9% have one here.
# IL-1B inflam inh – qHTS for Inhibitors of Inflammasome Signaling: IL-1-beta AlphaLISA Primary Screen; THP-1 LPS/ATP IL-1B secretion, AlphaLISA, 16 h; stronger effect = lower value; activity change, % at 57.5 µM; 360,000 tested, 4.7% active; AID 743279, 2014; in the data active = activity change below about -50%; inconclusive = mostly about -30% to -49%; also: % is scaled to controls: 0 for no effect and ±100 for the full control effect
#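 THP-1 cells pretreated 1 hr with compounds (up to 57.5 uM final), then stimulated with LPS (250 ng/mL final) plus ATP (1.25 mM final); secreted IL-1B measured by AlphaLISA after 16 hr, decreased signal indicating inhibition.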
# KB-3-1 tox – qHTS assay for MDR1-selective chemotherapeutics: Primary screen using the parental adenocarcinoma cell KB-3-1; KB-3-1 viability, CellTiter-Glo ATP luminescence, 72 h; Potency, µM (series often up to 46.1 µM), usual class: cytotoxic; 400,000 tested, 1.4% active; also: potency is read from the fitted curve at half-maximal effect; % is scaled to controls: 0 for no effect and ±100 for the full control effect; nearly all actives have a fitted effect of over 60% in size
#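 Cytotoxicity in the drug-sensitive parental line KB-3-1 was scored as loss of CellTiter-Glo luminescence following 72 h incubation with compound. Values come from curve fitting of normalized concentration-response data.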
# KB-V1 MDR tox – qHTS assay for MDR1-selective chemotherapeutics: Primary screen using the drug-selected MDR subline cells KB-V1 | KB-V1 MDR cells viability, CellTiter-Glo, 72 h | Potency, µM (highest dose often 46.1 µM), usual class: cytotoxic | 400,000 tested, 3.4% active; also: potency is read from the fitted curve at half-maximal effect; % is scaled to controls: 0 for no effect and ±100 for the full control effect; nearly all actives have a fitted effect of over 60% in size
#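 Cytotoxicity via CellTiter-Glo luminescence after 72 h compound exposure at 37 degrees C. Cells: drug-selected KB-V1 line, DMEM phenol-red free plus 10% FBS. Compounds tested at multiple concentrations; normalized data fitted to concentration-effect curves.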
# MCF10A rerep – A quantitative high throughput screen for small molecules that induce DNA re-replication in MCF 10a normal breast cells; Potency, µM (series often up to 46.1 µM), for the others: top-dose activity, positive = re-replication, usual class: activators; 350,000 tested, 2.9% active; AID 624296, 2012; MCF 10A DNA re-replication, Hoechst nuclear intensity, 48 h; also: potency is read from the fitted curve at half-maximal effect; % of control where 0% means no effect; nearly all actives have a fitted effect of over 50% in size
# SW480 rerep – A quantitative high throughput screen for small molecules that induce DNA re-replication in SW480 colon adenocarcinoma cells; SW480 DNA re-replication, Hoechst DNA content imaging, 48 h; Potency, µM (series often up to 46.1 µM), for the others: top-dose re-replication activation, usual class: activators; 340,000 tested, 1.8% active; AID 624297, 2012; also: potency is read from the fitted curve at half-maximal effect; % of control where 0% means no effect; nearly all actives have a fitted effect of over 55% in size
#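 Treated cells incubate 48 hr (37 C, 5% CO2), are stained 40 min with Hoechst, and nuclear fluorescence is enumerated; a rise in nuclei with high DNA signal marks re-replication.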
# Starred values were filed as active, the others as inactive; i = inactive; ? = inconclusive; . = no result given; ! = a repeat was not active. Unless noted, calls follow the shape of the dose curve; as a rule, active = well fitted curve in the direction sought with a large enough effect; inconclusive = small, poorly fitted or top-dose-only effect, or another doubt; inactive = no such curve, though single readings can be large; an effect the other way counts as inactive or inconclusive.
SMILES,IL-1B inflam inh,KB-3-1 tox,KB-V1 MDR tox,MCF10A rerep,SW480 rerep
C=CCNC(=S)NNC(=O)c1cccn(Cc2ccc(Cl)c(Cl)c2)c1=O,0,?,16µM*,1%,24%
COc1ccc(C(=O)C[n+]2ccc(Cl)c3ccc(Cl)cc32)cc1,.,i,i,.,.
CCc1nnc(N/N=C/c2ccccc2F)n1N,42,i,i,26µM*,?
O=S(=O)(Nc1nccs1)c1ccc(F)cc1,6,i,i,2.3µM*,16%
O=C1C(=O)N(Cc2ccccc2)C(=O)N1CCOc1ccccc1,30,i,?,13µM*,?
N=C(N)SCc1nc2ccccc2c(=O)n1-c1ccccc1Cl,?,i,23µM*,?,-4%
Fc1ccc(CNc2ncnc3nc[nH]c23)cc1,.,?,i,.,.
Cc1ccc(-n2c(SCC(=O)O)nc3sc4c(c3c2=O)CCCC4)cc1,0,i,i,6%,-16%
O=C(c1csc2c1CCCC2)N1CCN(c2cccc(C(F)(F)F)c2)CC1,4,i,21µM*,?,6%
CC1CCCCN1S(=O)(=O)c1cc2c(=O)nc3ccccn3c2cc1Cl (centres undefined),.,i,i,.,.
CCCCSc1nnc2n(-c3cccc(C)c3)c(=O)c3c4c(sc3n12)CCCC4,.,i,i,.,.
COC(=O)c1sc(NC(=O)C2c3ccccc3Oc3ccccc32)c(C(=O)OC)c1C,0,i,12µM*,11%,.
Cc1cc(C)cc(N(C(=O)c2sc(C)nc2C)C(C(=O)NCc2ccco2)c2ccccc2)c1 (centres undefined),8,i,?,5%,-3%
CC(=O)Nc1nc(C)c(-c2csc(Nc3cccc([N+](=O)[O-])c3)n2)s1,-51*,i,?,?,14%
CC(C)=CCN1CCN(CCC2=C(C)CCCC2(C)C)CC1CCO (centres undefined),?,?,i,?,-8%
COc1ccc(NC(=O)NC2CCCc3ccccc32)c(OC)c1 (centres undefined),-18,i,i,3%,5%
Cn1c(N2CCN(C(c3ccccc3)c3ccccc3)CC2)nc2c1c(=O)[nH]c(=O)n2C,48,?,21µM*,7%,-6%
CCc1ccccc1NC(=O)NCc1cccnc1,24,i,i,0%,-14%
O=C(Nc1ccc(Br)cc1)c1ccc(F)c(S(=O)(=O)NCc2cccs2)c1,-55*,?,?,?,-3%
CN1CCN(Cc2nc3ccccc3c(=O)n2Cc2nc(-c3cccc([N+](=O)[O-])c3)cs2)CC1,-78*,i,i,9%,-6%
CCOC(=O)N1CCN(C(=O)C(c2ccccc2)c2ccccc2)CC1,-6,i,4.1µM*,?,?
COc1cccc(N=c2oc3cc(O)ccc3cc2C(=O)NCC2CCCO2)c1 (centres undefined),-87*,i,i,?,5%
C#CCOCCOCCOCCNc1nc(N2CCN(C(=O)CCCCCCCCCCNC(=O)Cn3cc(CCCCCN)nn3)CC2)nc(N2CCN(C(=O)CCCCCCCCCCNC(=O)[C@H]([C@@H](C)CC)n3cc(CCCCCN)nn3)CC2)n1,-106*,?,i,17%,-6%
CC(C)NC(=O)Nc1ccc2c(c1)C(=O)N([C@H](C)CO)C[C@H](C)[C@@H](CN(C)C(=O)Nc1ccc3c(c1)OCO3)O2,-12,i,i,?,-21%
COc1ccc(C2=NN(C(=O)CN3CCCC3)C(c3ccc(OC)cc3)C2)cc1 (centres undefined),-62*,i,?,-11%,-29%
COc1ccc(-c2csc(NC(=S)NC(=O)/C=C/c3ccco3)n2)cc1Br,.,5.2µM*,4.1µM*,?,?
COCCCN1CCN(C2Cc3ccccc3Sc3ccc(Cl)cc32)CC1 (centres undefined),-12,?,?,?,28%
O=C(Nc1ccccc1)OCC1COC(c2ccccc2)(c2ccccc2)O1 (centres undefined),-69*,i,i,?,-10%
Cc1cc(C)cc(Cn2cc(CN3CC(N(C)C)CS3(=O)=O)nn2)c1 (centres undefined),5,i,i,.,.
COc1cc(C(C)=O)ccc1OCC(=O)Nc1ccc(C)c(S(=O)(=O)N2CCCCCC2)c1,-59*,i,i,-1%,-5%

# Screening data: PubChem BioAssay, National Center for Advancing Translational Sciences (NCATS)
